Shiga toxin inh: Shiga toxin inhibition | Vero cells, Shiga toxin protein synthesis inhibition reporter | inhibition, % at 38.7 µM | 290,000 compounds, 9.2% hits; in the data active = inhibition mostly above about 28%, no sharp cut-off; inactive = mostly below about 43%; also: 0% is about no effect
SARS PLpro yeast: blocks SARS-CoV papain-like protease in a yeast assay | Potency, µM (top dose mostly 32.9 µM), for the others: at the highest dose activity, positive = growth rescue, hits mostly activators | S. cerevisiae expressing SARS-CoV PLpro, growth rescue | 330,000 compounds, 0.19% hits; calls by dose curve; also: potency is read from the fitted curve at half-maximal effect; 0% is about no effect; nearly all actives have a fitted effect of over 55% in size
LmPK inh: LmPK (Leishmania mexicana) enzyme inhibition. Q27686. purified LmPK, Kinase-Glo ATP luminescence, 1 h. AID 1721. 290,000 compounds, 0.37% hits. Potency, µM (highest dose often 57.5 µM), for inactives: at the top dose activity change, negative = inhibition, usual class: inhibitors; also: potency is read from the fitted curve at half-maximal effect; % is scaled to controls: 0 for no effect and ±100 for the full control effect
Target sequence (Q27686 whole entry, looked up): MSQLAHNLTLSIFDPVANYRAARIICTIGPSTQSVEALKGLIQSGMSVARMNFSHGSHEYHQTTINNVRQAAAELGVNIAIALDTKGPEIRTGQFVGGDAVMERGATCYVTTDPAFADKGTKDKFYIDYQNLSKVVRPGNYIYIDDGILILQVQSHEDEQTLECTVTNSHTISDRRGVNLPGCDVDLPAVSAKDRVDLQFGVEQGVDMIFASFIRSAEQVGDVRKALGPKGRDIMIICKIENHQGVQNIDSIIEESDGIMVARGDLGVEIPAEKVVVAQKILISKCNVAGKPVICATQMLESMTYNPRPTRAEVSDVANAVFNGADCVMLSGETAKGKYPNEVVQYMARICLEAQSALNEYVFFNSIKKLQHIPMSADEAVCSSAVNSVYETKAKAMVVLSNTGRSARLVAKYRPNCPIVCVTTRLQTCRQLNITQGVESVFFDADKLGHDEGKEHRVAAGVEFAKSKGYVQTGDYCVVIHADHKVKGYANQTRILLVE
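Screened at intermediate enzyme activity to detect both inhibitors and activators: LmPK at 0.1 nM, with a 0.5 nM enzyme column as activation reference. PEP 0.5 mM, ADP 0.1 mM; ATP detected by luminescence after 1 h.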
NS1 inh: blocks influenza NS1 protein function | Potency, µM (top dose mostly 46.1 µM), without a hit: top-dose activity, positive = more growth | AID 2326 | 270,000 compounds, 0.4% hits; calls by dose curve; also: potency is read from the fitted curve at half-maximal effect; actives are rising curves; nearly all actives have a fitted effect of over 50% in size
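S. cerevisiae expressing influenza A NS1, grown in glucose, washed, then diluted 1:100 into pH 6.0 -URA galactose medium with 23 nl compound. Growth recovery read as OD600; NS1-free strain serves as control.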
Cycloheximide cs: affects cycloheximide protein synthesis inhibition readout, counter-screen; cell reporter, cycloheximide protein synthesis inhibition counterscreen; max response, %; 300,000 compounds, 12% hits; AID 2314; in the data active = max response mostly above about 13%, no sharp cut-off; inactive = mostly below about 14%; also: read at 38.3 µM for the half of the compounds with a filed dose; 0% is about no effect
Tb PYK inh: blocks Trypanosoma brucei pyruvate kinase; Q57TT1; TbPYK enzyme, Kinase-Glo Plus ATP luminescence, 45 min; Potency, µM (series often up to 76.8 µM), without a hit: at the highest dose activity, negative = inhibition, most hits filed as inhibitors; 410,000 compounds, 0.12% hits; also: potency is read from the fitted curve at half-maximal effect; % is scaled to controls: 0 for no effect and ±100 for the full control effect; nearly all actives have a fitted effect of over 50% in size
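Quantitative HTS: titrated library compounds versus trypanosomal pyruvate kinase in TEA buffer (pH 7.2) containing KCl, MgCl2, BSA and Tween-20. Reactions were initiated with ADP, 130 uM final. Kinase-Glo Plus luminescence was read after 45 min at RT.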
Numbers without * were called inactive. Many of the other results were omitted from the sample, so hits are more common in it than they were. Unless noted, calls follow the shape of the dose curve; as a rule, active = well fitted curve in the direction sought with a large enough effect; inconclusive = small, poorly fitted or top-dose-only effect, or another doubt; inactive = no such curve, though single readings can be large; an effect the other way counts as inactive or inconclusive.

How did O=C(NCCCc1ccccc1)c1cccc([N+](=O)[O-])c1 do in these assays?
Shiga toxin inh: 34; SARS PLpro yeast: -11%; LmPK inh: 2%; NS1 inh: -16%; Cycloheximide cs: 22*; Tb PYK inh: -5%

How did O=C(OCC(=O)N1CCCc2ccccc21)c1cccnc1Cl do in these assays?
Shiga toxin inh: 24; SARS PLpro yeast: 9%; LmPK inh: -6%; NS1 inh: -2%; Cycloheximide cs: 11; Tb PYK inh: -2%

How did CCOC(=O)Nc1ccc(NC(=O)c2ccccc2F)cc1 do in these assays?
Shiga toxin inh: 85*; SARS PLpro yeast: -1%; LmPK inh: -4%; NS1 inh: -8%; Cycloheximide cs: 18*; Tb PYK inh: -1%

What do the screens show for `Cc1ccc(S(=O)(=O)N2CCN(C(=O)c3ccccc3)C2)cc1[N+](=O)[O-]`?
Shiga toxin inh: 8; SARS PLpro yeast: 0%; LmPK inh: -5%; Cycloheximide cs: 2; Tb PYK inh: 6%

Results for COc1ccc(CCNC(=O)c2ccc3c(c2)OCO3)cc1 ?
Shiga toxin inh: 62; SARS PLpro yeast: 0%; LmPK inh: 4%; NS1 inh: -11%; Cycloheximide cs: 27*; Tb PYK inh: 4%

How did CSCCC(NC(=O)c1ccccc1Br)C(=O)NNC(=O)c1ccncc1 (stereo not drawn) do in these assays?
SARS PLpro yeast: 5%; Tb PYK inh: -1%

What do the screens show for `Cc1cccc(C(=O)Nc2cccc(C(=O)N/N=C/c3ccncc3)c2)c1`?
Shiga toxin inh: -3; SARS PLpro yeast: -7%; LmPK inh: -6%; NS1 inh: 3%; Cycloheximide cs: -2; Tb PYK inh: -8%

What do the screens show for `CN(C)c1ccc(-c2ccccc2)nn1`?
Shiga toxin inh: 94*; SARS PLpro yeast: -2%; LmPK inh: 25µM*; NS1 inh: -14%; Cycloheximide cs: 32*; Tb PYK inh: -18%

Results for CC1CCN(Cc2nnnn2CCCC(=O)NCCN2CCOCC2)CC1 ?
Shiga toxin inh: -34; SARS PLpro yeast: -4%; LmPK inh: -9%; NS1 inh: 6%; Cycloheximide cs: 2; Tb PYK inh: 13%

What do the screens show for `O=C(Nc1ccccc1-c1ccccc1)c1ccccc1`?
Shiga toxin inh: -3; SARS PLpro yeast: -2%; LmPK inh: -5%; NS1 inh: -28%; Cycloheximide cs: 0; Tb PYK inh: 2%

What do the screens show for `CC1CC(C)CN(C(=O)CCNC(=O)c2ccccc2Cl)C1` (stereo not drawn)?
Shiga toxin inh: -12; SARS PLpro yeast: -3%; LmPK inh: -8%; NS1 inh: -23%; Cycloheximide cs: 2; Tb PYK inh: 1%

How did O=[N+]([O-])c1ccc(/C=N\N2CCN(c3ccc(Cl)cc3)CC2)cc1 do in these assays?
Shiga toxin inh: 12; SARS PLpro yeast: 18%; LmPK inh: -3%; NS1 inh: 2%; Cycloheximide cs: -1; Tb PYK inh: -3%

How did COc1ccc(S(=O)(=O)c2c(Nc3ccc(F)cc3)sc(C(=O)c3ccc4c(c3)OCO4)c2N)cc1 do in these assays?
Tb PYK inh: 2%

What do the screens show for `O=C(CNC1CC1)Nc1cc(C(F)(F)F)ccc1Cl`?
Shiga toxin inh: 12; SARS PLpro yeast: -1%; LmPK inh: -11%; NS1 inh: 7%; Cycloheximide cs: 13; Tb PYK inh: 1%

How did CCN(CC)/C(Sc1ccccc1)=C(/C(Cl)=C(Cl)Cl)[N+](=O)[O-] do in these assays?
Shiga toxin inh: 29; SARS PLpro yeast: -2%; LmPK inh: -1%; Cycloheximide cs: 24*; Tb PYK inh: 2%

Results for Cc1cc(C)nc(Nc2nc(-c3ccccc3)cs2)n1 ?
Shiga toxin inh: 73*; SARS PLpro yeast: 9%; LmPK inh: -2%; NS1 inh: -23%; Cycloheximide cs: 53*; Tb PYK inh: -1%

How did COC(=O)c1[nH]c(=O)c2ccccc2c1OCc1ccccc1 do in these assays?
Shiga toxin inh: -10; SARS PLpro yeast: -12%; LmPK inh: -8%; NS1 inh: -10%; Cycloheximide cs: -5; Tb PYK inh: -10%

Results for Cc1cccc(Cl)c1NC(=O)N1CCCN(c2nc3ccc(Cl)cc3s2)CC1 ?
Shiga toxin inh: 44*; SARS PLpro yeast: -2%; LmPK inh: 11%; NS1 inh: -3%; Cycloheximide cs: 25*; Tb PYK inh: 12%

How did Cc1ccc(SCC(=O)N2CCN(c3ccccn3)CC2)cc1 do in these assays?
Shiga toxin inh: 52*; SARS PLpro yeast: 3%; LmPK inh: 0%; NS1 inh: -40%; Cycloheximide cs: 18*; Tb PYK inh: -1%

How did CCNC(=O)c1c(O)c2c([nH]c1=O)CCCC2 do in these assays?
Shiga toxin inh: -1; SARS PLpro yeast: 3%; LmPK inh: 3%; NS1 inh: -10%; Cycloheximide cs: 7; Tb PYK inh: -6%

How did Cc1ccc(/C=C2/NC(=O)N(Cc3ccccc3)C2=O)s1 do in these assays?
Shiga toxin inh: 37; SARS PLpro yeast: -1%; LmPK inh: 4%; NS1 inh: 4µM*; Cycloheximide cs: 55*; Tb PYK inh: inconclusive

Results for Cc1ccc(CSCC(=O)NCc2ccc(F)cc2)cc1 ?
Shiga toxin inh: -1; SARS PLpro yeast: -5%; LmPK inh: 2%; Cycloheximide cs: 16; Tb PYK inh: 1%

Results for Cc1cc2ccccn2c1C(=O)Nc1ccc(Cl)cc1 ?
Shiga toxin inh: 73*; SARS PLpro yeast: -5%; LmPK inh: 1%; NS1 inh: 13%; Cycloheximide cs: 18*; Tb PYK inh: 1%

Results for CC(C)[C@H](NC(=O)[C@@H]1Cc2c([nH]c3ccccc23)C2c3ccccc3C(=O)N21)C(=O)NCC1CCCO1 (stereo partly drawn) ?
Shiga toxin inh: -3; SARS PLpro yeast: 1%; LmPK inh: -2%; NS1 inh: 7%; Cycloheximide cs: -3; Tb PYK inh: 3%

Results for CCOC(=O)c1ccc2ncc(-c3ccccc3)nc2c1 ?
Shiga toxin inh: 123*; SARS PLpro yeast: -1%; LmPK inh: -9%; Cycloheximide cs: 46*; Tb PYK inh: 6%

Results for COc1ccccc1N1C(=O)C=C(Sc2nc(C)cc(C)n2)C1=O ?
Shiga toxin inh: 6; SARS PLpro yeast: 0%; LmPK inh: inconclusive; NS1 inh: 11%; Cycloheximide cs: -1; Tb PYK inh: 5µM*

Results for Nc1nnc(CSc2ccc(Cl)cc2)s1 ?
Shiga toxin inh: 42; SARS PLpro yeast: 10%; LmPK inh: 1%; NS1 inh: 7%; Cycloheximide cs: 50*; Tb PYK inh: -5%

What do the screens show for `O=[N+]([O-])c1ccc2nc(CN3CCCCC3)[nH]c2c1`?
Shiga toxin inh: 20; SARS PLpro yeast: -3%; LmPK inh: -2%; Cycloheximide cs: 15; Tb PYK inh: 1%

How did Clc1cc(Cl)c2nc(N3CCCCC3)sc2c1 do in these assays?
Shiga toxin inh: 72*; SARS PLpro yeast: 0%; LmPK inh: -9%; NS1 inh: -5%; Cycloheximide cs: 34*; Tb PYK inh: -10%

What do the screens show for `Cc1cc(C(=O)N/N=C\c2cc(C(C)(C)C)ccc2O)n[nH]1`?
Shiga toxin inh: 41*; SARS PLpro yeast: inconclusive; LmPK inh: 2%; NS1 inh: -30%; Cycloheximide cs: 47*; Tb PYK inh: -5%

Results for CCn1c(SCC(=O)c2ccccc2)nnc1-c1cnccn1 ?
Shiga toxin inh: 107*; SARS PLpro yeast: -3%; LmPK inh: -2%; NS1 inh: 9%; Cycloheximide cs: 52*; Tb PYK inh: -25%

Assay outcomes: PubChem, National Center for Advancing Translational Sciences (NCATS)
